# Test results: PubChem BioAssay (NCI)
# Compounds without any hit were thinned out: in the full panel of roughly 79,000, 15% have a hit. Values without a mark were called inactive. The source made the active and inactive calls. Cut-off read from the data, not from the text of the source: active = growth inhibition above about 70%; inactive = the rest.
# Tests used:
# [1] = NCI Yeast Anticancer Drug Screen. Data for the rad52 strain (AID 147);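 note: 0% = growth of vehicle-treated control cultures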; conditions: S. cerevisiae rad52 mutant growth inhibition, active compounds read high
# Method in brief: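 Measured: yeast growth inhibition. System: strain with a defined DNA damage repair alteration. Reference: vehicle-treated control cultures.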
# [2] = NCI Yeast Anticancer Drug Screen. Data for the wt1 strain (AID 149);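 note: 0% = growth of vehicle-treated wt1 cultures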; conditions: S. cerevisiae wt1 strain (SPY 50644) growth inhibition, active compounds read high
# Method in brief: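 wt1 strain grown with compound or vehicle; inhibition taken from the growth difference.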
# [3] = NCI Yeast Anticancer Drug Screen. Data for the rad50EPP+ strain (AID 151);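 note: 0% = growth of vehicle-treated control cultures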; conditions: S. cerevisiae rad50 mutant strain, active compounds read high
# Method in brief: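 One strain with a rad50 alteration (rad50EPP+) was compound-treated, its growth then compared to that of vehicle controls.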
# [4] = NCI Yeast Anticancer Drug Screen. Data for the rad50 strain (AID 155);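 note: 0% = growth of vehicle-only cultures of the same strain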; conditions: S. cerevisiae rad50 strain growth inhibition, active compounds read high
# Method in brief: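 DNA repair mutant yeast, compound exposure, growth read-out; inhibition is taken relative to vehicle.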
# [5] = NCI Yeast Anticancer Drug Screen. Data for the mec2-1 strain (AID 157); conditions: S. cerevisiae mec2-1 strain, active compounds read high
# Method in brief: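 Test agents were screened against the mec2-1 yeast strain, with defined DNA repair or cell cycle alteration. Growth was scored as inhibition against vehicle-only controls.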
# [6] = NCI Yeast Anticancer Drug Screen. Data for the rad14 strain (AID 159);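 note: 0% = growth of vehicle-treated control cultures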; conditions: S. cerevisiae rad14 strain growth inhibition, active compounds read high
# Method in brief: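 DNA repair-defective yeast, compound-exposed; % growth inhibition derived by comparison with vehicle-treated controls.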
# [7] = NCI Yeast Anticancer Drug Screen. Data for the sgs1 mgt1 strain (AID 161);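 note: 0% = growth of cultures given vehicle only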; conditions: S. cerevisiae sgs1 mgt1 strain, active compounds read high
# Method in brief: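 Read-out: growth inhibition vs vehicle controls. Cells: mutant yeast strain deficient in DNA damage repair.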
# [8] = NCI Yeast Anticancer Drug Screen. Data for the CLN2oe strain (AID 163);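 note: 0% = growth of vehicle-only control cultures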; conditions: S. cerevisiae CLN2oe strain, active compounds read high
# Method in brief: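 Here, growth inhibition in a cell-cycle-altered yeast strain after compound exposure was quantified against vehicle control growth.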
# [9] = NCI Yeast Anticancer Drug Screen. Data for the cln2 rad14 strain (AID 165);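 note: 0% = growth equal to vehicle treated cultures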; conditions: S. cerevisiae cln2 rad14 strain, active compounds read high
# Method in brief: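 Growth of compound-exposed yeast (cln2 rad14 genotype) measured and expressed as inhibition relative to vehicle.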
# [10] = NCI Yeast Anticancer Drug Screen. Data for the bub3 strain (AID 167); conditions: S. cerevisiae bub3 mutant strain, active compounds read high
# Method in brief: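 In this screen, a yeast mutant lacking normal mitotic checkpoint function is challenged with compound. Relative growth versus vehicle gives the inhibition value.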
# [11] = NCI Yeast Anticancer Drug Screen. Data for the wt2 strain (AID 169);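 note: 0% = growth of vehicle-treated yeast cultures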; conditions: S. cerevisiae wt2 strain growth inhibition, active compounds read high
# Method in brief: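 Genetically defined yeast strains from a DNA-repair/cell-cycle panel were used. Compound-exposed yeast growth was measured, and the inhibition was calculated relative to vehicle treatment.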
# [12] = NCI Yeast Anticancer Drug Screen. Data for the mlh1 strain (AID 171);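 note: 0% = growth of vehicle-treated control cultures of the same strain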; conditions: S. cerevisiae mlh1 strain growth inhibition, active compounds read high
# Method in brief: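 Here the genetically defined yeast mutant is grown with each compound, and the extent to which its growth falls below that of vehicle-exposed cells is reported.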
# [13] = NCI Yeast Anticancer Drug Screen. Data for the sgs1 strain (AID 173);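 note: 0% = growth of vehicle-only control cultures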; conditions: S. cerevisiae sgs1 mutant, active compounds read high
# Method in brief: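 Relative growth inhibition, referenced to vehicle, was determined in a yeast strain with a defined alteration affecting DNA damage repair or cell cycle control after compound exposure.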
# [14] = NCI Yeast Anticancer Drug Screen. Data for the mlh1 rad18 strain (AID 175); conditions: S. cerevisiae mlh1 rad18 strain growth inhibition, active compounds read high
# Method in brief: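 In this whole-cell yeast screen, a strain with altered DNA damage repair is challenged with compound, and its growth is measured against matched vehicle-treated controls.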
# [15] = NCI Yeast Anticancer Drug Screen. Data for the rad18 strain (AID 177); conditions: S. cerevisiae rad18 mutant growth inhibition, active compounds read high
# Method in brief: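 Screen uses a yeast strain with a defined lesion in DNA damage repair; compound effect is read as loss of growth compared to untreated vehicle cultures.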
# [16] = at 5.0 µM (retest, dose inferred, filed as 0.5)
# [17] = at 50.0 µM (retest, dose inferred, filed as 5.0)
smiles,measurement,setting,value
CC[C@]1(O)CC(OC2CC(N(C)C)C(O)C(C)O2)c2c(cc3c(c2O)C(=O)c2c(O)cccc2C3=O)[C@@H]1C(=O)OC (stereo partly drawn),growth inhibition,[1]; at 1.2 µM,31%
same,growth inhibition,[1]; at 3.7 µM,77% (active)
same,growth inhibition,[1]; at 11.0 µM,86% (active)
same,growth inhibition,[1]; at 33.0 µM,94% (active)
same,growth inhibition,[1]; at 100.0 µM,96% (active)
same,growth inhibition,[2]; at 1.2 µM,-2%
same,growth inhibition,[2]; at 3.7 µM,-4%
same,growth inhibition,[2]; at 11.0 µM,-1%
same,growth inhibition,[2]; at 33.0 µM,91% (active)
same,growth inhibition,[2]; at 100.0 µM,96% (active)
same,growth inhibition,[3]; at 1.2 µM,6%
same,growth inhibition,[3]; at 3.7 µM,12%
same,growth inhibition,[3]; at 11.0 µM,40%
same,growth inhibition,[3]; at 33.0 µM,70% (active)
same,growth inhibition,[3]; at 100.0 µM,89% (active)
same,growth inhibition,[4]; at 1.2 µM,33%
same,growth inhibition,[4]; at 3.7 µM,75% (active)
same,growth inhibition,[4]; [16],50%
same,growth inhibition,[4]; at 11.0 µM,87% (active)
same,growth inhibition,[4]; at 33.0 µM,96% (active)
same,growth inhibition,[4]; [17],95% (active)
same,growth inhibition,[4]; at 50.0 µM,91.6% (active)
same,growth inhibition,[4]; at 100.0 µM,97% (active)
same,growth inhibition,[5]; at 1.2 µM,-16%
same,growth inhibition,[5]; at 3.7 µM,-14%
same,growth inhibition,[5]; [16],4%
same,growth inhibition,[5]; at 11.0 µM,7%
same,growth inhibition,[5]; at 33.0 µM,79% (active)
same,growth inhibition,[5]; [17],95% (active)
same,growth inhibition,[5]; at 50.0 µM,93% (active)
same,growth inhibition,[5]; at 100.0 µM,95% (active)
same,growth inhibition,[6]; at 1.2 µM,-12%
same,growth inhibition,[6]; at 3.7 µM,-18%
same,growth inhibition,[6]; at 11.0 µM,0%
same,growth inhibition,[6]; at 33.0 µM,81% (active)
same,growth inhibition,[6]; at 100.0 µM,96% (active)
same,growth inhibition,[7]; [16],36%
same,growth inhibition,[7]; [17],96% (active)
same,growth inhibition,[7]; at 50.0 µM,93% (active)
same,growth inhibition,[8]; at 1.2 µM,-37%
same,growth inhibition,[8]; at 3.7 µM,-6%
same,growth inhibition,[8]; at 11.0 µM,12%
same,growth inhibition,[8]; at 33.0 µM,89% (active)
same,growth inhibition,[8]; at 100.0 µM,95% (active)
same,growth inhibition,[9]; [16],15%
same,growth inhibition,[9]; [17],92% (active)
same,growth inhibition,[9]; at 50.0 µM,90.4% (active)
same,growth inhibition,[10]; at 1.2 µM,33%
same,growth inhibition,[10]; at 3.7 µM,32%
same,growth inhibition,[10]; [16],21%
same,growth inhibition,[10]; at 11.0 µM,36%
same,growth inhibition,[10]; at 33.0 µM,93% (active)
same,growth inhibition,[10]; [17],97% (active)
same,growth inhibition,[10]; at 50.0 µM,92% (active)
same,growth inhibition,[10]; at 100.0 µM,98% (active)
same,growth inhibition,[11]; at 1.2 µM,-6%
same,growth inhibition,[11]; at 3.7 µM,-6%
same,growth inhibition,[11]; at 11.0 µM,41%
same,growth inhibition,[11]; at 33.0 µM,95% (active)
same,growth inhibition,[11]; at 100.0 µM,97% (active)
same,growth inhibition,[12]; at 1.2 µM,-4%
same,growth inhibition,[12]; at 3.7 µM,6%
same,growth inhibition,[12]; at 11.0 µM,9%
same,growth inhibition,[12]; at 33.0 µM,90% (active)
same,growth inhibition,[12]; at 100.0 µM,96% (active)
same,growth inhibition,[13]; at 1.2 µM,-8%
same,growth inhibition,[13]; at 3.7 µM,-2%
same,growth inhibition,[13]; at 11.0 µM,14%
same,growth inhibition,[13]; at 33.0 µM,92% (active)
same,growth inhibition,[13]; at 100.0 µM,96% (active)
same,growth inhibition,[14]; [16],22%
same,growth inhibition,[14]; [17],95% (active)
same,growth inhibition,[14]; at 50.0 µM,91% (active)
same,growth inhibition,[15]; at 1.2 µM,6%
same,growth inhibition,[15]; at 3.7 µM,-9%
same,growth inhibition,[15]; at 11.0 µM,2%
same,growth inhibition,[15]; at 33.0 µM,95% (active)
same,growth inhibition,[15]; at 100.0 µM,97% (active)
